These results are taken from PubChem BioAssay (Tox21).

The nature of test [1]: qHTS assay to identify small molecule antagonists of the androgen receptor (AR) signaling pathway using the MDA cell line in the presence of 0.5 nM R1881 - cell viability counter screen (AID 1259242). Note: nearly all actives have a fitted effect of over 45% in size. In a few lines: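 Live-cell protease fluorescence, CellTiter-Fluor, 30 min at 37C. Cells: MDA-kb2, 3,000/well, preincubated 5 hr. Compounds plus 0.5 nM R1881 final, 16 hr, 37C, 0% CO2.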
In general terms: Quantitative high-throughput screening tests each substance at several concentrations.

Test [2] has as its target Estrogen receptor (Homo sapiens) (UniProt P03372). The test is described as follows: qHTS assay to identify small molecule antagonists of the estrogen receptor alpha (ER-alpha) signaling pathway using the BG1 cell line in the presence of 0.1 nM 17-beta-estradiol (AID 1259244). Note: nearly all actives have a fitted effect of over 50% in size. Note: potency is the fitted concentration of half-maximal effect. The method in brief:
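Luminescence after ONE-Glo (30 min, room temperature) measured ERE-luciferase activity in VM7Luc4E2 cells treated 22 h with compound and 0.1 nM final 17beta-estradiol as stimulator.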

Test [3] is described as follows: qHTS assay to identify small molecule phospholipidosis (PLD) inducers (AID 1259344; active = well fitted curve in the direction sought with a large enough effect; an effect the other way counts as inactive or inconclusive). In a few lines: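 Cells (HepG2, 900 per well) attach for 4 h, receive LipidTOX Red and compound together, incubate 24 h at 37 C, are fixed 30 min with paraformaldehyde/Hoechst, then imaged at one site per well.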
The nature of test [4]: qHTS assay to identify small molecule HDAC inhibitors (AID 1259364). Note: potency is the fitted concentration of half-maximal effect.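 Note: wild-type HCT-116 cells with endogenous class I/II HDAC activity; nearly all actives have a fitted effect of over 45% in size.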 In a few lines:
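HCT-116 (wild type), 1,500 cells/well, overnight; compound 2 hr 37C 5% CO2; HDAC-Glo I/II reagent 30 min RT; luminescence readout.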

The nature of test [5]: qHTS assay to identify small molecule HDAC inhibitors - cell viability counter screen (AID 1259365). Note: series mostly up to about 92 µM; nearly all actives have a fitted effect of over 50% in size. In a few lines:
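Measured quantity is CellTiter-Glo luminescence from wild-type HCT-116 cells after compound incubation of 2hr at 37C, 5% CO2; reagent developed 30min at room temperature.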

Test [6] in a line: qHTS assay to identify small molecule agonists of the sonic hedgehog signaling (Shh) pathway - cell viability counter screen (AID 1259366). Note: nearly all actives have a fitted effect of over 50% in size. The method in brief: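 In quantitative high-throughput format, 3T3 Gli1-Luc cells were exposed to compounds for 24hr and multiplexed for viability using CellTiter-Fluor, incubated 1hr at 37C before the fluorescence read.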
A short description of test [7]: qHTS assay to identify small molecule antagonists of the sonic hedgehog signaling (Shh) pathway - cell viability counter screen (AID 1259367). Note: nearly all actives have a fitted effect of over 55% in size. The method in brief: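 Cytotoxicity was assessed in parallel with Shh reporter activity by measuring live-cell protease fluorescence (CellTiter-Fluor) in NIH/3T3 cells stably carrying Gli1-Luc, treated with compound under conditioned medium stimulation for 23 hr plus 1 hr reagent incubation.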

A short description of test [8]: qHTS assay to identify small molecule agonists of the sonic hedgehog signaling (Shh) pathway (AID 1259368; calls by dose curve;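 note: NIH/3T3-derived 3T3Gli1-Luc cells carrying a stable Gli1-driven firefly luciferase reporter; series mostly up to about 92 µM; nearly all actives have a fitted effect of over 15% in size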). In a few lines:
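Read-out: firefly luciferase luminescence from a Gli1 response element reporter stably integrated in NIH/3T3-derived 3T3Gli1-Luc cells, measured 30 min at room temperature after reagent addition. Compound exposure lasted 24 hr at 37 C, 5% CO2.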

The nature of test [9]: qHTS assay to identify small molecule antagonists of the sonic hedgehog signaling (Shh) pathway (AID 1259369; calls by dose curve; note: nearly all actives have a fitted effect of over 45% in size; note: potency is the fitted concentration of half-maximal effect). The method in brief:
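Luminescence readout: firefly Luc under Gli1 response element in 3T3Gli1-Luc cells (NIH/3T3 clone). Antagonist mode, stimulation by conditioned medium; compound exposure 24hr at 37 C, 5% CO2.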

Test [10] is described as follows: qHTS assay to identify small molecule agonists of the androgen receptor (AR) signaling pathway in the presence of an antagonist - cell viability counter screen (AID 1259379).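 Note: MDA-kb2 human breast cancer cells carrying an MMTV luciferase reporter; series mostly up to about 92 µM; nearly all actives have a fitted effect of over 25% in size.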 In a few lines:
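Viability counter screen: CellTiter-Fluor fluorescence, measured in the same wells as the luciferase read-out. MDA-kb2 cells, 3,000/well, with nilutamide at 3.0uM final and compounds at 15 concentrations, 16 hr at 37C, 0% CO2.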

A short description of test [11]: qHTS assay to identify small molecule agonists of the estrogen receptor beta (ER-beta) signaling pathway - cell viability counter screen (AID 1259380). Note: nearly all actives have a fitted effect of over 30% in size. Note: potency is the fitted concentration of half-maximal effect. The method in brief: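 Luminescence read-out (CellTiter-Glo, 30 min, room temp) taken in the same wells as the beta-lactamase reporter assay; ER-beta-UAS-bla HEK293T cells exposed to DMSO-dissolved compounds for 16 hr at 37C in 2% charcoal-stripped FBS medium.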

A short description of test [12]: qHTS assay to identify small molecule antagonists of the estrogen receptor beta (ER-beta) signaling pathway - cell viability counter screen (AID 1259382). Note: series mostly up to about 92 µM; nearly all actives have a fitted effect of over 55% in size. In a few lines: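 Luminescent ATP read-out (CellTiter-Glo, 30 min, RT) taken in the same wells as the bla reporter assay. HEK293T ER-beta-UAS-bla cells in 2% charcoal-stripped FBS were exposed to compounds with 1nM E2 for 16 hr at 37C.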

Test [13] concerns the target Estrogen receptor (Homo sapiens) (UniProt P03372). The test is described as follows: qHTS assay to identify small molecule agonists of the estrogen receptor alpha (ER-alpha) signaling pathway in the presence of an antagonist (AID 1259383; calls by dose curve; note: top concentration of the series differs between compounds; nearly all actives have a fitted effect of over 15% in size). The method in brief:
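Luciferase luminescence (ONE-Glo, 30min at room temperature) measured in VM7Luc4E2 cells after 22hr compound exposure at 15 concentrations, with 10.0nM ICI-182,780 final present; cells express endogenous ER-alpha and carry four EREs upstream of luciferase.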

Test [14] is described as follows: qHTS assay to identify small molecule agonists or antagonists of the thyroid stimulating hormone receptor (TSHR) signaling pathway - wild type cell line counter screen (AID 1259384; calls by dose curve). In a few lines:
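Wild-type HEK293 cells were plated 18 h at 37 C/5% CO2, pin-dosed with compound plus Ro20-1724 medium, held 30 min at room temperature, then given cAMP-d2 and anti-cAMP-cryptate; fluorescence was read after 1 h. Fifteen concentrations, triplicate.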

Test [15] deals with Thyrotropin receptor (Homo sapiens) (UniProt P16473). The test is described as follows: qHTS assay to identify small molecule antagonists of the thyroid stimulating hormone receptor (TSHR) signaling pathway (AID 1259385; calls by dose curve; note: nearly all actives have a fitted effect of over 20% in size). The method in brief:
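TSHR-HEK293 cells were plated and held 18 h at 37C/5% CO2, then given compound plus Ro20-1724 and stimulated with TSH at 1.5 ng/mL final. After 30 min at room temperature, cAMP was detected with cAMP-d2/anti-cAMP-cryptate (1 h) by fluorescence.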

The nature of test [16]: qHTS assay to identify small molecule agonists of the estrogen receptor alpha (ER-alpha) signaling pathway in the presence of an antagonist - cell viability counter screen (AID 1259386).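 Note: series mostly up to about 92 µM; cells exposed to compounds for 22 h at 37 °C before the viability read; nearly all actives have a fitted effect of over 30% in size.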 The method in brief:
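Read-out: CellTiter-Fluor fluorescence after 1hr reagent incubation, measured in the same wells as the luciferase readout. VM7Luc4E2 cells were exposed to 15 compound concentrations with 10.0nM ICI-182,780 for 22hr at 37C.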

Test [17] addresses Estrogen receptor beta (Homo sapiens) (UniProt Q92731). In words: qHTS assay to identify small molecule agonists of the estrogen receptor beta (ER-beta) signaling pathway (AID 1259377; active = well fitted activation curve with a large enough effect in the signal ratio in the repeat runs, not every such curve was filed as active; the % refers to the signal ratio). In a few lines: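 Reporter cells (HEK293T, ER-beta-UAS-bla) receive compounds or DMSO after a 6 hr pre-incubation. They then incubate 16 hr at 37C/5% CO2, and fluorescence from LiveBLAzer B/G substrate is measured after 2 hours at room temperature.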

The target is the same in test [18]. In words: qHTS assay to identify small molecule antagonists of the estrogen receptor beta (ER-beta) signaling pathway (AID 1259378; active = well fitted inhibition curve with a large enough effect in the signal ratio in the repeat runs, not every such curve was filed as active; the % refers to the signal ratio; note: potency is the fitted concentration of half-maximal effect). In a few lines: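 ER-beta-UAS-bla HEK293T (GripTite) cells in 2% charcoal-stripped FBS medium were preincubated 6 hr at 37C, dosed with compound, then stimulated with 1 nM E2 (final) for 16 hr; beta-lactamase reporter read by B/G FRET fluorescence after 2 hr substrate loading.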

The target of test [19] is Androgen receptor (Homo sapiens) (UniProt P10275). The test is described as follows: qHTS assay to identify small molecule antagonists of the androgen receptor (AR) signaling pathway using the MDA cell line in the presence of 0.5 nM R1881 (AID 1259243). Note: nearly all actives have a fitted effect of over 50% in size. The method in brief: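 MDA-kb2, MMTV-luc (AR/GR elements); 3,000 cells/well; cpd + 0.5 nM R1881 final; 16 hr 37C, 0% CO2; ONE-Glo 30 min RT; luminescence.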

The target is the same in test [20]. In words: qHTS assay to identify small molecule agonists of the androgen receptor (AR) signaling pathway in the presence of an antagonist (AID 1259381; calls by dose curve; note: nearly all actives have a fitted effect of over 15% in size). In a few lines:
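Luciferase read-out (ONE-Glo, 30min room temperature) in MDA-kb2 MMTV-reporter cells; agonist mode run in presence of AR antagonist nilutamide, 3.0uM final. Compounds tested as 15-point series, 16hr exposure at 37C, 0% CO2.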

Several values for one entry are separate records, joined by “and”; a condition that tells them apart may be missing. Identical values can stand only once. Records with an inconclusive call do not appear. Activity calls are given as the source filed them. Unless noted, calls come from the whole dose curve; as a rule, active = well fitted curve in the direction sought with a large enough effect in the repeat runs; inconclusive = weak or mixed curves; inactive = no such curve, though single readings can be large; an effect the other way counts as inactive or inconclusive.

Chain of Thyrotropin receptor (Homo sapiens) (P16473 whole entry, looked up): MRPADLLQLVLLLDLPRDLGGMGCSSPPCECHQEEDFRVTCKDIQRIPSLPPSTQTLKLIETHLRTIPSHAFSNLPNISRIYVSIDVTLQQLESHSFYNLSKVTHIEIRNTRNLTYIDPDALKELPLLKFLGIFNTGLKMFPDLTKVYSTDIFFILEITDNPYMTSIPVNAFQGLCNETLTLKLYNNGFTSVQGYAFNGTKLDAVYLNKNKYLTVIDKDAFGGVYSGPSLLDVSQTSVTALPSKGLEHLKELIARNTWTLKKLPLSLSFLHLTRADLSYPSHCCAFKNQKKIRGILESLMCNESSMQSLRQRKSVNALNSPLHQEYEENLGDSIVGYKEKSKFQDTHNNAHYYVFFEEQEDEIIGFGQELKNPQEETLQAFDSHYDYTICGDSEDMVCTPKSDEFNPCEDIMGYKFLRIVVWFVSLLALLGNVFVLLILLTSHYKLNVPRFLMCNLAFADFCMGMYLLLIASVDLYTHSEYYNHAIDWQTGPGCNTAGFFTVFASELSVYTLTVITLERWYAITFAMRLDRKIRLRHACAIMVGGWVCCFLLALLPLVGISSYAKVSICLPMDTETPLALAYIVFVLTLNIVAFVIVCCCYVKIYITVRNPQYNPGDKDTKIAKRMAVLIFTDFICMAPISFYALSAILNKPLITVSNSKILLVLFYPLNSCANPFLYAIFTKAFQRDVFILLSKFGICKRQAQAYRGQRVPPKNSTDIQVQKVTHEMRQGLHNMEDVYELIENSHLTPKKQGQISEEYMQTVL
Chain of Androgen receptor (Homo sapiens) (P10275 whole entry, looked up): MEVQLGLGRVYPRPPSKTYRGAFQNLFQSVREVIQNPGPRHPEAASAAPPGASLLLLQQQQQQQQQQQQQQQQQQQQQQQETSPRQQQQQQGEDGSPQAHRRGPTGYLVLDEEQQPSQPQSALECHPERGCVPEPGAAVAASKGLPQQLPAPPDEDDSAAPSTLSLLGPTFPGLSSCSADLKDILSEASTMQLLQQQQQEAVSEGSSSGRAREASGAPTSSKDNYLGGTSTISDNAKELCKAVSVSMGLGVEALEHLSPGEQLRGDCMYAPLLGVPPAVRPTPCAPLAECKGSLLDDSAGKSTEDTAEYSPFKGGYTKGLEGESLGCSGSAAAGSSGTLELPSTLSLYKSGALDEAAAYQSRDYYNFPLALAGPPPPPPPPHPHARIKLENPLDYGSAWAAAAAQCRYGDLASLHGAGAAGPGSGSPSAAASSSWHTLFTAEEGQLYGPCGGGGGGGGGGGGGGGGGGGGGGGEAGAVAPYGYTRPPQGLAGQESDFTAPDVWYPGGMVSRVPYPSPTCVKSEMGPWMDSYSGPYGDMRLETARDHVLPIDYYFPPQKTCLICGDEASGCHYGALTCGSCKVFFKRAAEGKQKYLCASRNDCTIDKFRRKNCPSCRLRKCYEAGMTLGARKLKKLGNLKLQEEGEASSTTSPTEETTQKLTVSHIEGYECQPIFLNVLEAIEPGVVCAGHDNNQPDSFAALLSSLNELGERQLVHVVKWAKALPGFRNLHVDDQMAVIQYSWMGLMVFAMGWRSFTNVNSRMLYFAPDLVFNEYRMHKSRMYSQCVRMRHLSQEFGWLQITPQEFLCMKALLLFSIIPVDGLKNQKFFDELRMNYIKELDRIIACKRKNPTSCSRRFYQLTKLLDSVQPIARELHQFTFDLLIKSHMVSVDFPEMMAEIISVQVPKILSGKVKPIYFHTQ
Chain of Estrogen receptor (Homo sapiens) (P03372 whole entry, looked up): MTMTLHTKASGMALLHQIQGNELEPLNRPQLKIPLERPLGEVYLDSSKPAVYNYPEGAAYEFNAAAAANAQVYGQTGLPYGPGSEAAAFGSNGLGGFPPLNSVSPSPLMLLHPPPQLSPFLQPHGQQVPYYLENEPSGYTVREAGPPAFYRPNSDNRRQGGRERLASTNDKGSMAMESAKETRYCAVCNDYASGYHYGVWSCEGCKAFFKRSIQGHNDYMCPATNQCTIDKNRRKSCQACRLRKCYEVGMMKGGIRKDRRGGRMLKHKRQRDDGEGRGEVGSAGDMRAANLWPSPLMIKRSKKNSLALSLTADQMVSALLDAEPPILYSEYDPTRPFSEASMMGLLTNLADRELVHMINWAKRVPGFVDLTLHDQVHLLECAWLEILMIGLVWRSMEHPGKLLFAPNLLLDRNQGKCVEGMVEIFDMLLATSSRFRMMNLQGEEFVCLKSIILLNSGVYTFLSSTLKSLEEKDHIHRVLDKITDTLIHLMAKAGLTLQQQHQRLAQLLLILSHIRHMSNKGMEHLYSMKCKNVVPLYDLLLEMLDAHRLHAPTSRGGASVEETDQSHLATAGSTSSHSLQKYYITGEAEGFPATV
Chain of Estrogen receptor beta (Homo sapiens) (Q92731 whole entry, looked up): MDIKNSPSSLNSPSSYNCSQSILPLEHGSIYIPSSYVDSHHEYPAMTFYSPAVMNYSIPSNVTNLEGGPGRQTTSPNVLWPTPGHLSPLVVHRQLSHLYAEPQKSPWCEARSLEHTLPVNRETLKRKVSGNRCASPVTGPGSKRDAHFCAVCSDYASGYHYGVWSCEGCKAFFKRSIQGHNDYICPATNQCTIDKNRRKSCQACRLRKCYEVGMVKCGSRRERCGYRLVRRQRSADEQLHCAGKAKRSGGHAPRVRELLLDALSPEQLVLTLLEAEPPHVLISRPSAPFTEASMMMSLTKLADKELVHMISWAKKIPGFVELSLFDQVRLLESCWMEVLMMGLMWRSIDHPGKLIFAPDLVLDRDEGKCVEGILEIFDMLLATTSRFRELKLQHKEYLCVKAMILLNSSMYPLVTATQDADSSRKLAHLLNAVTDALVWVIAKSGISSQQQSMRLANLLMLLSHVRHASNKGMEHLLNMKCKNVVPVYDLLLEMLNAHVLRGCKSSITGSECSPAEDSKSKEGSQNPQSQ

Take `C=CCc1ccc(O)c(OC)c1`: the Potency entry in test [1], in test [2], in [3], in test [4], in test [5] and in [6] was “inactive” in each case. The Potency result in [7], in [9], in test [10], in [11], in test [12] and in [13] was “inactive” in each case. Moreover, the Potency entry in [14], in [15] and in test [16] was “inactive” each time. Moreover, in test [8], the molecule was classed as inactive.
As to `CCN(CC)C(=O)c1cccc(C)c1`, the Potency result in test [1], in test [2], in test [3], in test [4], in test [5] and in test [6] was “inactive” throughout. The Potency entry in test [7], in [9], in test [17], in test [18], in test [10] and in [11] was “inactive” in each case. Besides, the Potency result in test [12], in test [13], in test [14], in test [15] and in test [16] was “inactive” in each case. Besides, the result in test [8] was inactive.
For the molecule `O=c1[nH]cnc2c1ncn2[C@H]1CC[C@@H](CO)O1`, the Potency result in test [1], in test [2], in test [3], in test [4], in test [5] and in [6] was “inactive” throughout. For the same molecule, the Potency entry in test [7], in test [9], in test [10], in test [11], in test [12] and in test [13] was “inactive” throughout. Besides, the Potency entry in test [14], in [15] and in test [16] was “inactive” throughout. Moreover, the call in test [8] was inactive.
Turning to `CCCCOC(=O)c1ccc(O)cc1`, the Potency entry in test [1], in test [19], in test [3], in [6], in test [7] and in test [9] was “inactive” throughout. The Potency result in test [17], in test [10], in test [11], in test [20], in test [12] and in test [14] was “inactive” throughout. In addition, the Potency entry in test [15] and in test [16] was “inactive” throughout. Further, the Potency in [4] is 27.6 µM (active) and 30.6 µM (active); in test [18] it was 19.3 µM (active). The molecule was classed as inactive in test [8].
Consider `CCc1nc(N)nc(N)c1-c1ccc(Cl)cc1`, for which the Potency entry in [1], in [3], in test [4], in [6], in test [7] and in test [17] was “inactive” in each case. Moreover, the Potency result in [10], in [12], in test [13] and in test [16] was “inactive” throughout. Besides, the Potency in [2] is 31.1 µM (active) and 48.6 µM (active); in [9], 17.5 µM (active) and 27.3 µM (active); in test [11], 21.7 µM (active) and 18.8 µM (active). In [8], the molecule was classed as inactive.
Take `CS(=O)(=O)OCCCCOS(C)(=O)=O`: the Potency result in [1], in test [2], in [3], in test [4], in test [5] and in test [6] was “inactive” throughout. Besides, the Potency entry in [7], in [9], in [10], in [11], in test [12] and in [13] was “inactive” in each case. The Potency result in test [14], in test [15] and in [16] was “inactive” throughout. The outcome in test [8] was inactive.
